Bioassay records as filed in PubChem BioAssay.
Sm TGR block – blocks Schistosoma mansoni thioredoxin glutathione reductase; Q962Y6; purified TGR, DTNB reduction, TNB absorbance 405 nm; Potency, µM (highest dose often 114 µM), without a hit: at the top dose activity change, negative = inhibition, usual class: inhibitors; 360,000 compounds, 3% hits; also: nearly all actives have a fitted effect of over 60% in size
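TGR 20 nM + NADPH 100 uM (dispensed conc.), cpd preinc 15 min RT; start with NADPH (500 uM addition) then DTNB (15 mM addition). Kinetic TNB absorbance, 405 nm filter. Four-parameter Hill fit across titration.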
Giardia FBPA inh – Giardia lamblia aldolase inhibition; A8B2U2; purified Giardia FBPA; Potency, µM (series often up to 59.6 µM), for the others: at the highest dose activity, negative = inhibition, actives largely listed as inhibitors; 290,000 compounds, 0.71% hits; AID 2451; also: nearly all actives have a fitted effect of over 55% in size
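Giardia FBPA (40 nM reagent) was preincubated 10 min at RT with compound (up to 57.5 uM final), then substrate plus GAPDH/TPI/NAD/arsenate coupling system with diaphorase/resazurin was added; resorufin fluorescence (525/598 nm) was read after 20 min.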
RE007 growth inh – less growth of the S. pombe RE007 Vpr strain. S. pombe RE007 Vpr strain, BacTiter-Glo ATP luminescence, 24 h. Potency, µM (series often up to 92.2 µM), for inactives: at the top dose activity change, negative = less growth, hits mostly inhibitors. AID 651644. 360,000 compounds, 0.21% hits; active = well fitted falling curve with a large enough effect; inconclusive = small, poorly fitted or top-dose-only effect; inactive = no such curve, though single readings can be large or run the other way; also: nearly all actives have a fitted effect of over 50% in size
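Fission yeast strain RE007, carrying one chromosomally integrated HIV-1 vpr copy, was seeded at OD 0.01 in PMG+AL medium with 23 nL pinned compound. After 24 h at 30 °C and 99% humidity, viability was read by BacTiter-Glo luminescence.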
Tb PYK inh – blocks Trypanosoma brucei pyruvate kinase. Q57TT1. AID 624173. 410,000 compounds, 0.12% hits. TbPYK enzyme, Kinase-Glo Plus ATP luminescence, 45 min. Potency, µM (highest dose often 76.8 µM), for inactives: at the highest dose activity, negative = inhibition, usual class: inhibitors; also: nearly all actives have a fitted effect of over 50% in size
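Activity of T. brucei pyruvate kinase was followed by Kinase-Glo Plus luminescence after the enzyme reacted 45 min at room temperature with 130 uM ADP (final) and substrate. Test compounds were added before ADP at multiple concentrations.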
LmPK inh – blocks Leishmania mexicana pyruvate kinase activity. Q27686. purified LmPK, Kinase-Glo ATP luminescence, 1 h. Potency, µM (highest dose often 57.5 µM), for the others: top-dose activity change, negative = inhibition, usual class: inhibitors. 290,000 compounds, 0.37% hits
Target sequence (Q27686 whole entry, looked up): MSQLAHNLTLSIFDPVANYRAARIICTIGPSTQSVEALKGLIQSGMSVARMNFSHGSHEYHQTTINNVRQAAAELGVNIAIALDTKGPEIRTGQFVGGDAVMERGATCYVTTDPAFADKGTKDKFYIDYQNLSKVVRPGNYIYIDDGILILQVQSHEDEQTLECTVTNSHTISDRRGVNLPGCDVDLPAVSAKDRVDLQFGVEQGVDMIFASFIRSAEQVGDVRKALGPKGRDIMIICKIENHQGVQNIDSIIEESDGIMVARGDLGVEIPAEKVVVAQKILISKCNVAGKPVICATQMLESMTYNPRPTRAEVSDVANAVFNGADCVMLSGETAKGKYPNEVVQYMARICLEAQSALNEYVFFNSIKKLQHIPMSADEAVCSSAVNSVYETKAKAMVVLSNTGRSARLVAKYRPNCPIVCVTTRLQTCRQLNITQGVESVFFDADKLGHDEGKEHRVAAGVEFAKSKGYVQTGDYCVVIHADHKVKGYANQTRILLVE
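Purified LmPK (0.1 nM) converted ADP (0.1 mM) to ATP with PEP (0.5 mM) in imidazole buffer pH 7.2 with KCl and MgCl2, 1 h at room temperature. ATP was read by Kinase-Glo luminescence; data normalized to uninhibited and no-enzyme controls.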
Starred values were filed as active, the others as inactive; ? = inconclusive; . = no result given; [ ] = dose if it differs, or a comment. A selection: hits, their analogues and other compounds. The true share with any hit is near 3.3%. Unless noted, calls follow the shape of the dose curve; as a rule, active = well fitted curve in the direction sought with a large enough effect; inconclusive = small, poorly fitted or top-dose-only effect, or another doubt; inactive = no such curve, though single readings can be large; an effect the other way counts as inactive or inconclusive. % is scaled to controls: 0 for no effect and ±100 for the full control effect; potency is read from the fitted curve at half-maximal effect.

SMILES	Sm TGR block	Giardia FBPA inh	RE007 growth inh	Tb PYK inh	LmPK inh
S=c1[nH]nc(-c2cccs2)n1C1CCCCC1	15%	?	-2%	7.1µM*	3.5µM*
O=C(Nc1ccccc1Sc1ccccc1)C1CCCO1 (stereo unspecified)	45µM*	0%	13%	0%	3%
C[C@]12C=CC(=O)C=C1CCC1C2C(O)C[C@]2(C)C1CC[C@]2(O)C(=O)CO (stereo partly specified)	.	5%	.	-12%	.
Cc1ccc(CNC(=O)c2ccc(CS(=O)(=O)Cc3ccc(C)cc3)o2)cc1	6%	.	.	-4%	.
Cc1cccc(CS(=O)(=O)Cc2ccc(C(=O)NCc3ccccc3)o2)c1	45µM*	.	18%	5%	9%
C/C(=N/NS(C)(=O)=O)c1ccc2ccccc2c1	0%	0%	8%	2%	-4%
O=C(NCC1CCCO1)c1ccc2c(=O)n(Cc3ccc(Cl)cc3)c(=S)[nH]c2c1 (stereo unspecified)	2%	1%	-7%	-4%	-2%
Cc1ccc2nc(SCC(=O)NCc3ccco3)c(C#N)cc2c1	?	9%	-1%	-1%	0%
Cc1ccc(C(=O)Nc2nc3c(s2)CCCC3)o1	-13%	-12%	?	-18%	25µM*
CN(C)C(=O)c1ccc(NC(=O)c2ccc(-c3ccc(Cl)cc3)o2)cc1	32µM*	.	6%	1%	.
O=C(CC1N=C2c3ccccc3N=C(SCc3ccc(F)cc3)N2C1=O)NCc1ccco1 (stereo unspecified)	?	11%	9%	-7%	1%
Cc1ccc(NC(=O)CC2SC3=NCCN3C2=O)cc1 (stereo unspecified)	7.9µM*	-1%	5µM*	2%	0%
CCOC(=O)CN1C(=O)C(O)(CC(=O)c2cc(OC)ccc2OC)c2ccccc21 (stereo unspecified)	-6%	.	.	-3%	.
CCOC(=O)c1cc(-c2ccc(N3CCOCC3)cc2)nn1-c1ccc(F)cc1F	-6%	-4%	-7%	5%	0%
COC(=O)C(C(=O)OC)C(CC(=O)c1ccc(Br)cc1)c1ccccc1 (stereo unspecified)	.	.	2%	5%	.
O=C1CC(N2CCC(n3c(=O)[nH]c4ccccc43)CC2)C(=O)N1Cc1ccccc1 (stereo unspecified)	-32%	5%	-23%	-7%	1%
COc1ccc(C(=O)N2CCC(C(=O)O)CC2)c2ccccc12	-17%	-8%	11%	-6%	-7%
O=C(NC1(C(F)(F)F)NC(=O)N(Cc2ccco2)C1=O)c1cccs1 (stereo unspecified)	35µM*	7%	0%	1%	1%
O=C1C(Cl)=C(Cl)C(=O)C(Cl)=C1Cl	.	0.56µM*	.	.	.
O=C(Nc1ccc2oc(-c3cccnc3)nc2c1)c1ccc(-c2ccc(Cl)cc2)o1	32µM*	.	.	4%	.
Cc1cccc(C)c1Nc1c(-c2ccc(O)cc2)nc2sccn12	-33%	.	.	-6%	.
O=C(C[n+]1ccccc1)Nc1ccccc1Br	0.1µM*	?	-11%	-6%	44%
CCc1c(C)c2ccc(O)c(CN3CCN(c4ccc(F)cc4)CC3)c2oc1=O	-3%	.	.	-4%	.
NC(Cc1ccc(OC(F)F)cc1)C(=O)O (stereo unspecified)	35µM*	-12%	8%	6%	-5%
O=C1CCCC(O)=C1C1C2=C(CCCC2=O)OC2=C1C(=O)CCC2	-6%[57.1 µM]	2%	-26%	6%	-7%
SMILES	Sm TGR block	Giardia FBPA inh	RE007 growth inh	Tb PYK inh	LmPK inh
CN(C(=O)c1cccnc1)c1nc(-c2ccccc2)cs1	0%	3%	5%	-1%	1%
COCCN(Cc1ccccc1)C(=O)c1cccc(S(=O)(=O)N2CCN(c3ccc(F)cc3)CC2)c1	-1%	.	-11%	-3%	.
CC1(C)CC(=O)C(C=NCCN2CCN(C(=O)C34CC5CC(CC(C5)C3)C4)CC2)=C(O)C1	25µM*	-4%	4%	2%	4%
Cc1cc2ncc(-c3ccccc3)nc2cc1C	-9%	8%	-14%	-9%	-30%
COc1ccc(Nc2cc(C)c3c(O)cccc3n2)cc1	3%	?	-8%	-20%	-14%
C=CCn1c(SCC(=O)Nc2nnc(C)s2)nnc1C1CC1	0%	.	2%	2%	-8%
Cc1ccc(OCC(=O)c2cc(C)n(-c3ccccc3)c2C)c([N+](=O)[O-])n1	-23%	-17%	-6%	-15%	-2%
O=C(Cc1cccs1)N/N=C/C=C/c1ccco1	4µM*	?	18%	-13%	3%
Cc1[nH]c(=O)[nH]c(=O)c1/C=N/NC(=O)CCNC(=O)OC(C)(C)C	17%	-13%	3%	2%	-8%
CC(C)(C)c1ccc(-c2n[nH]c(=S)n2C2CCCC2)cc1	-1%	8%	-28%	?	10µM*
O=[N+]([O-])c1cc(S(=O)(=O)N2CCCCCC2)ccc1F	22µM*	11%	0%	-16%	-1%
Cc1cc(C)nc(N/N=C/c2ccccc2OCc2ccccc2)n1	-9%	-7%	-11%	-3%	-2%
Cc1ccc(CSC2=Nc3ccccc3C3=NC(CC(=O)NCc4ccco4)C(=O)N23)cc1 (stereo unspecified)	35µM*	?	5%	1%	3%
COc1ccc(C(=O)CSc2nnc(-c3ccoc3C)n2CC2CCCO2)cc1 (stereo unspecified)	45µM*	1%	-2%	-6%	6%
CC(=O)c1ccc(NC(=O)c2ccc(-c3ccc(Cl)cc3)o2)cc1	40µM*	.	.	0%	.
Cc1cccc(C)c1OC(=O)CSc1nnc(-c2ccc3c(c2)OCO3)o1	0%	.	.	2%	.
COc1cccc(C(c2c(O)cc(C)n(Cc3ccco3)c2=O)N2CCC(C)CC2)c1 (stereo unspecified)	11µM*	.	.	6%	.
COc1ccc(-c2cn3cccnc3n2)cc1NC(=O)c1cccs1	3%	4%	-1%	-10%	0%
O=C(COC(=O)c1nc(Cl)c(Cl)c(Cl)c1Cl)c1ccc[nH]1	20µM*	.	-27%	-3%	.
COc1ccc(C[C@H]2CN3C(=NC[C@@H]3C)N2CCNC(=O)CCC2CCCCC2)cc1	16µM*	-1%	7%	0%	4%
CC1(C(=O)NS(=O)(=O)c2cccc(Cl)c2)CCN1C(=O)C1CC1 (stereo unspecified)	.	.	6%	0%	.
Oc1cc2c(cc1O)C1c3ccc(O)c(O)c3OCC1(O)C2 (stereo unspecified)	0.71µM*	6.3µM*	-23%	10µM*	?
Cn1cnc([N+](=O)[O-])c1Sc1ncn[nH]1	2.8µM*	-18%	.	-4%	11%
